# “And” between values parts separate entries of the source, which are not always exact repeats. Equal values may be shown once. About 2,600 (3.8%) of roughly 69,000 compounds were called active. Cut-off read from the data, not from the text of the source: active = activity change below about -70% (passing the limit was not always enough); inconclusive = no clear call, values can overlap the other calls. The list comes from a sample in which actives are over-represented; it also holds similar structures and randomly drawn compounds. Where a structure was tested more than once in an assay, its records may differ in their call.
# Test: inhibitors of Toxoplasma growth in IFN-γ-primed hosts – cell-based, primary screen (AID 1259416);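 note: host cells are HeLa cells infected with Toxoplasma gondii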
# Settings: Toxoplasma gondii growth in IFN-gamma-treated host cells; stronger effect = lower value; concentration not given here
row,SMILES,"activity change, negative = inhibition"
1,COC(=O)c1cc(NC(=O)S(=O)(=O)c2ccccc2)cc(C(=O)OC)c1,86.5% (inactive)
2,Cc1cc(C)c2c(n1)sc1c(=O)n(C)cnc12,-4.83% (inactive)
3,CCCN1CCN(C(=O)c2nc(-c3cccc(F)c3)n3c2CCCCC3)CC1,3.76% (inactive)
4,O=C(c1cn(-c2ccccc2)nn1)N(Cc1ccsc1)CC1CCCO1 (centres undefined),1.85% (inactive)
5,CC(C)CN1CCS(=O)(=O)[C@H]2CCN(S(=O)(=O)N(C)C)CC[C@@H]21,-5.98% (inactive)
6,Cc1c(C(=O)N2CCCCC2)oc2ccc3c(c12)C(=O)CC1(CCCCCC1)O3,-112% (active)
7,CO[C@@H]1CN(C)C(=O)c2cc(NC(=O)NC3CCCCC3)ccc2OC[C@H](C)N(CC2CCOCC2)C[C@H]1C,-30.9% (inactive)
8,O=C(CNC(=O)c1ccccc1F)c1ccc(Br)cc1,264% (inactive)
9,Cc1nc2c(c(N3CCN(C(=O)c4ccccc4F)CC3)n1)CN(Cc1ccccc1)CC2,-27.3% (inactive)
10,CC1(C)Cc2cc(-c3cncn3CCNC3CCS(=O)(=O)C3)ccc2O1 (centres undefined),2.55% (inactive)
11,COc1ccc(CN2C(=O)CO[C@H]3CN(C(=O)NC4CC4)C[C@@H]32)cc1,15.8% (inactive)
12,CCc1ccc(-n2cc3c(=O)n(C)c(=O)n(C)c3c2)cc1,-61.6% (inactive)
13,O=C(COc1ccc(C(=O)c2ccccc2)cc1)NC1CCN(Cc2ccccc2)CC1,25.7% (inactive)
14,COc1ccc(NC(=O)N2CCc3nc(-c4ccccc4)sc3C2)cc1OC,32.4% (inactive)
15,COCCC(=O)N1CCN(CC2CC2)c2nc(C)ccc2C1,-15.5% (inactive)
16,CN(C)C(=O)CN1CC2CN(Cc3ccncc3)CCC2(c2ccccc2)C1 (centres undefined),-2.67% (inactive)
17,COc1ccccc1C(=O)NCCc1csc(-c2ccc(Cl)cc2)n1,-74% (active)
18,COc1cccc(-c2nc3c(s2)CN(C(=O)Nc2ccc(C)c(F)c2)CC3)c1,-89.9% (active)
19,Cc1ccc2oc(CN(CCCO)Cc3sccc3C)c(C)c2c1,-33.4% (inactive)
20,C[C@H](CO)N1C[C@H](C)[C@@H](CN(C)Cc2ccc(C(F)(F)F)cc2)Oc2c(NC(=O)NC3CCCCC3)cccc2C1=O,-53.4% (inactive)
21,CC1(C)[C@]2(C(=O)NCCCc3nc4ccccc4o3)CC[C@@]1(C)OC2=O,4.16% (inactive)
22,O=C(Nc1ccc(F)cc1F)c1c(O)c2ccccc2n(-c2ccccc2)c1=O,24% (inactive)
23,C[C@H]1CN([C@@H](C)CO)C(=O)c2cccc(NC(=O)c3ccc(-c4nccs4)cc3)c2O[C@@H]1CN(C)C(=O)Nc1ccc(C(F)(F)F)cc1,-80.3% (active)

row,SMILES,"activity change, negative = inhibition"
1,Cc1cccc(CNC(=O)c2nc(Nc3cccc(C)c3)c3ccccc3n2)c1,-89.5% (active)
2,CCOc1ccc(-c2nc3c(s2)CN(S(=O)(=O)c2cccc(C)c2)CC3)cc1,4.52% (inactive)
3,CC(C)CNC(=O)c1ccc2c(c1)C(c1ncn(C(C)C)n1)CN2C(=O)c1ccccc1 (centres undefined),-46.3% (inactive)
4,O=C(O)c1ccc(NC(=S)NCc2cccs2)cc1,33.4% (inactive)
5,CC(C(=O)NC1CC1)N1CCc2[nH]nc(-c3ccc(-c4ccccc4)cc3)c2C1 (centres undefined),13.6% (inactive)
6,Cc1nc(SCc2nc(C(c3ccccc3)c3ccccc3)no2)[nH]c(=O)c1C,-95.3% (active)
7,CC1(C)CC(=O)c2cnc3cc(-c4ccccc4)nn3c2C1,-86.8% (active)
8,CCn1c(-c2cc(NC(=O)c3ccncc3)n[nH]2)cc2ccccc21,-91% (active)
9,CCS(=O)(=O)N1CCC2(CC1)CN(S(=O)(=O)c1ccc(C)cc1)[C@H](CO)c1[nH]c3cc(OC)ccc3c12,268% (inactive)
10,Cc1ccc(CC(=O)c2cccnc2)cc1,14% (inactive)
11,Cc1c(C(=O)N2CCC3(CC2)CC(O)(c2nccs2)CO3)oc2ccccc12 (centres undefined),-14.2% (inactive)
12,CN1CCN(C(=O)c2cncc(N3CCC4(CCOCC4)CC3)n2)CC1,-7.63% (inactive)
13,O=C(Cn1ncc2ccccc2c1=O)NCc1cc(Cl)c2c(c1)OCCCO2,23% (inactive)
14,Cc1cc(C)c(/C=C2\C(=O)Nc3ccccc32)[nH]1,22% (inactive) and -75.5% (active)
15,CCC(=O)Nc1ccc(-c2nc(Cn3cccn3)c(C)o2)cc1,61.8% (inactive)
16,Cc1cnn(Cc2nc(-c3ccc(NC(=O)c4cc(F)ccc4F)cc3)oc2C)c1,-88.5% (active)
17,COc1cccc(-c2nc3c(s2)CN(S(=O)(=O)c2cccc(F)c2)CC3)c1,-87.6% (active)
18,C=CCC1(O)C(C)C(c2ccccc2)N(C)C(c2ccccc2)C1C (centres undefined),-91.3% (active)
19,COc1cccc2[nH]c(C(=O)N3CCCC(c4cc(CN(C)C)n(C)n4)C3)cc12 (centres undefined),5.73% (inactive)
20,CCCCCc1ccc(C#Cc2ccc(OC(F)F)cc2)cc1,5.21% (inactive)
21,COc1cccc(NC2COC3(CCN(S(=O)(=O)c4cccc(F)c4)CC3)C2)c1 (centres undefined),-1.19% (inactive)
22,CCSc1nc(CC(=O)NCc2nnc3n2CCC3)cs1,-48.7% (inactive)
23,COc1ccc(OC)c(NC(=O)Cn2c(=O)cc(C(=O)N3CCCCC3)c3ccccc32)c1,5.37% (inactive)

row,SMILES,"activity change, negative = inhibition"
1,COc1ccc(OC)c(NC(=O)N2CCc3nc(-c4ccc(C)cc4)sc3C2)c1,-112% (active)
2,CC(C)(O)CC[C@@H](O)[C@](C)(O)[C@@H]1CC[C@@]2(O)C3=CC(=O)[C@@H]4C[C@@H](O)[C@@H](O)C[C@]4(C)[C@@H]3CC[C@]12C,12.2% (inactive)
3,COC1C2CCC1N(C(=O)COc1ccccc1C)CCO2 (centres undefined),-5.26% (inactive)
4,Cc1ccc(S(=O)(=O)Nc2cccc3c2O[C@H](CN(C)C(=O)Nc2ccc(C(F)(F)F)cc2)[C@@H](C)CN([C@@H](C)CO)C3=O)cc1,16.3% (inactive)
5,COCC(=O)Nc1ccc(-c2nc(-c3cc(C)ccc3C)co2)cc1,11.3% (inactive)
6,CCOCCn1nc(C)cc1C(=O)N1CCCC2(CNC(=O)O2)C1 (centres undefined),-0.947% (inactive)
7,CN(C)C(=O)[C@@H]1CCS(=O)(=O)[C@H]2CN(C(=O)NCc3ccccc3)C[C@@H]12,7.18% (inactive)
8,CC(Cc1ccco1)NC(=O)c1nc(Nc2ccccc2)c2ccccc2n1 (centres undefined),-47% (inactive)
9,COc1ccc(S(=O)(=O)N2CCc3nc(-c4ccccc4)sc3C2)cc1OC,62% (inactive)
10,Cc1ncc(CN2CCC(Oc3cccc(C(=O)NCc4ccccc4)c3)CC2)s1,-28.1% (inactive)
11,CN(C)c1ncnc2c1CCN(C(=O)c1ccnnc1)CC2,-0.9% (inactive)
12,Cc1cc(C)cc(NC(=O)CN2C(=O)CCc3cc(S(=O)(=O)N4CCOCC4)ccc32)c1,24.4% (inactive)
13,c1ccc2ncc(-c3ccncn3)cc2c1,1.85% (inactive)
14,CC1(C)[C@@H](O[C@H]2O[C@H](C(=O)O)[C@@H](O)[C@H](O)[C@@H]2O[C@@H]2O[C@H](C(=O)O)[C@@H](O)[C@H](O)[C@H]2O)CC[C@@]2(C)[C@H]3C(=O)C=C4[C@@H]5C[C@@](C)(C(=O)O)CC[C@]5(C)CC[C@@]4(C)[C@]3(C)CC[C@@H]12,15.6% (inactive)
15,Cc1ccc2c(c1)C1CN(C)CCC1N2S(=O)(=O)c1ccc(Oc2ccc([N+](=O)[O-])cc2)cc1 (centres undefined),-88.8% (active)
16,Cc1cccnc1CN(C)C(=O)c1cc(CN2CCC(Cc3ccccc3)CC2)on1,9.1% (inactive)
17,Cc1nn(-c2ccccc2)c(C)c1CCC(=O)Nc1nc(C(C)C)cs1,-0.863% (inactive)
18,c1ccc2c(-c3noc4c3CN(CC3CCCO3)CC4)cccc2c1 (centres undefined),-4.04% (inactive)
19,CN1Cc2ccccc2CC2(CCN(Cc3ccsc3)CC2)C1=O,0.416% (inactive)
20,C=CCOCC12CCCOC1CCN(S(=O)(=O)c1cccnc1)C2 (centres undefined),40.1% (inactive)
21,C[C@H]1O[C@@H](O[C@H]2[C@@H](O)C[C@H](O[C@H]3[C@@H](O)C[C@H](O[C@H]4CC[C@]5(C)C6C[C@@H](O)[C@]7(C)[C@@H](C8=CC(=O)OC8)CC[C@]7(O)C6CC[C@@H]5C4)O[C@@H]3C)O[C@@H]2C)C[C@H](O)[C@@H]1O (some centres undefined),-64.8% (inactive) and -73.6% (active)
22,CCOc1cccc(C2c3[nH]c4ccccc4c3CCN2C(=O)c2ccccc2)c1 (centres undefined),-34.3% (inactive)
23,CCOC(=O)c1c(C(F)(F)F)cc(-c2ccccc2)nc1C,12.4% (inactive)

row,SMILES,"activity change, negative = inhibition"
1,O=C(Nc1cccc(N2CCCCS2(=O)=O)c1)c1ccc(-n2cccn2)nc1,6.32% (inactive)
2,C=CCn1c(SCc2ccc(C(=O)NCCO)cc2)nc2ccccc2c1=O,-34.4% (inactive)
3,COc1ccc(-c2nc3c(s2)CN(S(=O)(=O)c2ccc(C)cc2C)CC3)cc1OC,-101% (active)
4,Fc1ccc2c(c1)C(c1cccnc1)=NNC(c1cccs1)=N2,-8.32% (inactive)
5,Cc1cccn2cc(C(=O)NC[C@@H]3CCNC[C@H]3O)nc12,-3.48% (inactive)
6,O=C(C1CCCCC1)N1CCC2(CC1)Nc1ccc(Cl)cc1-n1cccc12,-85.4% (active)
7,Cc1ccc2oc(=O)n(CCC(=O)N3[C@@H]4CC[C@H]3CNC(=O)C4)c2c1,-11.3% (inactive)
8,CC(=O)Nc1ccc(NC(=O)CSc2nnnn2C2CCCCC2)cc1,2.96% (inactive)
9,COc1ccccc1CNC(=O)c1c(O)c2cccnc2n(-c2ccccc2)c1=O,-37.8% (inactive)
10,Cc1cc(C(=O)N2CCC3(CC2)CNC(=O)O3)c2ccc(F)cc2n1,0.544% (inactive)
11,COC(=O)Nc1nc2ccc(C(=O)C3CC3)cc2[nH]1,-69.3% (inactive)
12,CN(C)c1ncccc1CNC(=O)c1cnc2c(c1)nnn2C,2.4% (inactive)
13,Cc1ccc(NC(=O)c2c(O)c3cccnc3n(-c3cccc(F)c3)c2=O)cc1F,126% (inactive)
14,CC(=O)N1CCC(C(=O)NCc2ccccc2)(N(C(=O)c2ccc(C)cc2)c2ccc(F)c(F)c2)CC1,-32.1% (inactive)
15,CCCc1nc(C)c(CNC(=O)C2CCOC2)s1 (centres undefined),-2.34% (inactive)
16,CN1C(=O)c2cc(NC(=O)c3ccc4c(c3)OCO4)ccc2OC[C@@H]2O[C@H](CC(=O)O)CC[C@H]21,8.45% (inactive)
17,O=C(NC1CC1)c1cc2n(n1)CCN(C(=O)CCn1nnc3ccccc31)C2,-45.8% (inactive)
18,COc1cccc(-c2nc(C)c(-c3ccc(SCc4cccc5ccccc45)nn3)s2)c1,-1.38% (inactive)
19,C[C@H]1CN([C@@H](C)CO)C(=O)c2ccccc2-c2ccccc2CO[C@H]1CN(C)C(=O)Nc1ccc(-c2ccccc2)cc1,-62.1% (inactive)
20,O=C1c2ccc(Nc3ccc(F)cc3F)cc2CCc2ccc(OC[C@H](O)CO)cc21,-74% (active)
